From publication PMC7819943, “Rice protein-binding microarrays: a tool to detect cis-acting elements near promoter regions in rice”
Whole data set: some 68,000 sequences, median “fluorescence intensity (a.u.)” near 9,100, cut for the highest 2% near 16,000. This excerpt belongs to a sample that is enriched for the highest values.

What follows are sequences tested against OsWRKY34 (Oryza sativa, UniProt Q0JBA9 1-250) (assay: protein-binding microarray (RPBM); PBS, 2% BSA, 51.3 ng/ul salmon testes DNA, 50 uM zinc acetate, 200 nM TF, 25 C, 1 h; high values mean tight binding). Details: protein: recombinant; tags: N-terminal polyhistidine and DsRed monomer fusion (pET32a); label: CyDye5-dUTP incorporated in the synthesized complementary strand; 3' TTTTT single-stranded linker to array surface; dsDNA, one strand shown.
OsWRKY34, sequence (Q0JBA9 entry or part of it): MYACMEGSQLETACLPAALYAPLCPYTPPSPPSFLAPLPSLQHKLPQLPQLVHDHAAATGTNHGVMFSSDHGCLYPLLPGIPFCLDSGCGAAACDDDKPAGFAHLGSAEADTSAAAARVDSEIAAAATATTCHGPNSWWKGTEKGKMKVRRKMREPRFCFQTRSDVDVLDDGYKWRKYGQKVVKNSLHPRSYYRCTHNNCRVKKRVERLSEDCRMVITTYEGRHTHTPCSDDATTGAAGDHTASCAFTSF
Summary of the method: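 In PBS with 2% BSA, salmon testes DNA and 50 µM zinc acetate, 200 nM protein was incubated on a custom Agilent array at 25 °C for 1 h and then washed off. The array had been made double-stranded by primer extension with Cy5-dUTP and blocked with 2% BSA. The proteins were transcription factors fused N-terminally to polyhistidine and DsRed, expressed in E. coli BL21-CodonPlus and purified on Ni–NTA. The binding signal is per-feature fluorescence intensity (arbitrary units) from an Axon 4000B scanner.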

Sequence | binding signal
CTCGTCTGTTTTGTTTTCCCCTCCGACTCCGACTCCGATCCGGAGTCACCTAGTGCAG | 8180 fluorescence intensity (a.u.)
GCTTGTTTCTTTGCTGAATTATTATTTTGCTCATTCCACTCGGAGTCACCTAGTGCAG | 10300 fluorescence intensity (a.u.)
ATTTTGGTCAAATTTAAACTAATCTAAGTTTGACTAATTTCGGAGTCACCTAGTGCAG | 8610 fluorescence intensity (a.u.)
ATACACATGCACATTTAGTTCCTCCCGGTAAGTTCGTCGTCGGAGTCACCTAGTGCAG | 8260 fluorescence intensity (a.u.)
TCAAAATGTTCGACACCGTTGACTTTTTAACACATGTTTGCGGAGTCACCTAGTGCAG | 14400 fluorescence intensity (a.u.)
GTGCCTGTTTGCTTCAGTGATGCTGGTGGTGGTTGCCTAACGGAGTCACCTAGTGCAG | 9460 fluorescence intensity (a.u.)
GGTTTAGGCTGTGTTTAGTTCTTTTTTTAATTTTTTTTAACGGAGTCACCTAGTGCAG | 16500 fluorescence intensity (a.u.)
GGGACCTAGGATGAACTTATTCCTTTCTGTTTCAACCATACGGAGTCACCTAGTGCAG | 8370 fluorescence intensity (a.u.)
GAGGAGGTTGGGTTCTTGATCGGTGTCGGATTTTTGGTTGCGGAGTCACCTAGTGCAG | 10800 fluorescence intensity (a.u.)
TCTCCTCCCTCGTTTCTCCTGACACGCTCTCATCCTACAACGGAGTCACCTAGTGCAG | 8660 fluorescence intensity (a.u.)
CTGCTCGGAGCACACACAACCACCACTCACCACCAACATGCGGAGTCACCTAGTGCAG | 9280 fluorescence intensity (a.u.)
GTGCTGTGATTGGCCGCGCGGGATTTCCTGGGCGGGCGGGCGGAGTCACCTAGTGCAG | 15500 fluorescence intensity (a.u.)
ATCTTAACCGCAACAGCTTTGCATCTTTTTAGTACCTATTCGGAGTCACCTAGTGCAG | 8170 fluorescence intensity (a.u.)
GGTCCGGCGGAAGTAGGGGCGGAAGTGCGGGCGGGAGATGCGGAGTCACCTAGTGCAG | 9700 fluorescence intensity (a.u.)
GGCTGGGCTTTTTGGGCTTTCTTTGATCTATATTTTGAGACGGAGTCACCTAGTGCAG | 18200 fluorescence intensity (a.u.)
ACCCTCCGTTTCTAAATATTTAACACCGTTGACTTTTTAGCGGAGTCACCTAGTGCAG | 23700 fluorescence intensity (a.u.)
TACATCCCTTGCCATCTCCATCGCCGGCTTCCTCGCCATTCGGAGTCACCTAGTGCAG | 17100 fluorescence intensity (a.u.)
TTTGGGCCGGGTTTTTGGTTTCTTCCTTTTTTTTTCTGGGCGGAGTCACCTAGTGCAG | 12600 fluorescence intensity (a.u.)
TCAGCAATCTCTCTTTCTACTAGGGTCTCTTCTACCAGCGCGGAGTCACCTAGTGCAG | 8070 fluorescence intensity (a.u.)
TATGACGCCGTTGACTTATTGACTAACGTTTGACCATTCGCGGAGTCACCTAGTGCAG | 21500 fluorescence intensity (a.u.)
ATGTGTGGATTTATAAGGGTGAGTATATGTGTTTCGGGAACGGAGTCACCTAGTGCAG | 8140 fluorescence intensity (a.u.)
TAGAGGTGGGCGGTAGGGGCTATTTCTGCAATTTTTTGGTCGGAGTCACCTAGTGCAG | 9680 fluorescence intensity (a.u.)
TTCATATACACATATAGTTTTACATATTTCATATTTTTTTCGGAGTCACCTAGTGCAG | 9360 fluorescence intensity (a.u.)
CCATTAGTAAGTTCTCTCGTGGCCCAATACTCTCTTGATGCGGAGTCACCTAGTGCAG | 8840 fluorescence intensity (a.u.)
TTAACCTCTCTCTTAATTTCAGTTTGTTTGTTCGTTCGTTCGGAGTCACCTAGTGCAG | 9010 fluorescence intensity (a.u.)
TTAGTGATTTCTTGTCTCCTGATCATCTGTAGTCTGTAGACGGAGTCACCTAGTGCAG | 8160 fluorescence intensity (a.u.)
TAATTTTACTCGATACTCTATGTACCCCTGAAATTTCGCTCGGAGTCACCTAGTGCAG | 9560 fluorescence intensity (a.u.)
GAGGTAGGGAGAGGTTTCGTTAGGGTTTCGGGCGGGGATGCGGAGTCACCTAGTGCAG | 19900 fluorescence intensity (a.u.)

Sequence | binding signal
AACCTTTCTATAGATTTTTTTTTTTTACAAAAACACATCACGGAGTCACCTAGTGCAG | 11700 fluorescence intensity (a.u.)
TCCCCGCGGGCATGCCCGTTGCTGCGGGCGCAGCTCAATTCGGAGTCACCTAGTGCAG | 8280 fluorescence intensity (a.u.)
ACGTGTCCTTCTCTCTTTTTTTCTTTTTCGTTTTCTTCTCCGGAGTCACCTAGTGCAG | 8280 fluorescence intensity (a.u.)
CGATTTTTATTTTTCGCCGGATGGGGTTGACTTTTTTTTACGGAGTCACCTAGTGCAG | 20900 fluorescence intensity (a.u.)
CTTCTGTCACGTACGCCCGTCCCTCATATGGCCAATCGCGCGGAGTCACCTAGTGCAG | 13400 fluorescence intensity (a.u.)
TTGGTGAGAACAGCCTTATCTCTATCGCTTTACTCTCTCTCGGAGTCACCTAGTGCAG | 8150 fluorescence intensity (a.u.)
CTGCCATCGCGTCGGCGTCGCGCCGCTGCCGTTGACCGTGCGGAGTCACCTAGTGCAG | 16700 fluorescence intensity (a.u.)
CAACACATCTCTTGCATTTTTTTTTCTTTGCATTCTCATTCGGAGTCACCTAGTGCAG | 8200 fluorescence intensity (a.u.)
TAAGGGATGGGATGGTTGGCTTGGATCGAGTATATTTCTTCGGAGTCACCTAGTGCAG | 18900 fluorescence intensity (a.u.)
CTCTCAGCCGGTCTATCAATTCCCCTTTCTGATACAATAACGGAGTCACCTAGTGCAG | 9570 fluorescence intensity (a.u.)
CCTCACCCTATGCTCCTGTGTTTTGTAGTCTTTCGTAACACGGAGTCACCTAGTGCAG | 8220 fluorescence intensity (a.u.)
AAGGCGGGAGGTTGAGAGAGAGATAAGGGAGAGAGAGGGGCGGAGTCACCTAGTGCAG | 8120 fluorescence intensity (a.u.)
ATAGGTGCCGGTTCTATTTTGGTATAGGGGTCGGTTGTTTCGGAGTCACCTAGTGCAG | 11700 fluorescence intensity (a.u.)
AATGTATGACGCCGTTGACTTTTTGCCCAACGTTTGACCACGGAGTCACCTAGTGCAG | 38700 fluorescence intensity (a.u.)
TACATTACTTCATATTTTTTTCTGTTTGTGATTTCTATTTCGGAGTCACCTAGTGCAG | 9740 fluorescence intensity (a.u.)
ACGCGCCGCAACGCAACTTCCATGGACGCATCTGGACCACCGGAGTCACCTAGTGCAG | 8130 fluorescence intensity (a.u.)
TGGCGGCGTGGAGCCGCGAGGGCGGTGGCGGCGGGGAGTTCGGAGTCACCTAGTGCAG | 10400 fluorescence intensity (a.u.)
ATATTTTCCGCCTACCCTGTACGCACGTTTATATACACAACGGAGTCACCTAGTGCAG | 9400 fluorescence intensity (a.u.)
ACACGGCCACCCGCATCCGCACCACCCGCAAGCCGCGACGCGGAGTCACCTAGTGCAG | 9450 fluorescence intensity (a.u.)
GGTTGCTCAGTTGCCGACACATTTCTGCAGACCCATTTTGCGGAGTCACCTAGTGCAG | 8080 fluorescence intensity (a.u.)
TCCTATGCCTGCAGCCTGTATCAAAAAATTTTCACAATGTCGGAGTCACCTAGTGCAG | 8480 fluorescence intensity (a.u.)
ACATGCAACAGTGTGTCGTGCTTGTATTTCTGTTATCTGACGGAGTCACCTAGTGCAG | 8660 fluorescence intensity (a.u.)
ATCCCAAACACTCTCGCCTCGTCTCCTCTCACACCACACGCGGAGTCACCTAGTGCAG | 10500 fluorescence intensity (a.u.)
GGATGGGTTATATCTAGTATTGTGGTTGGGACTGCCTATACGGAGTCACCTAGTGCAG | 11100 fluorescence intensity (a.u.)
CTATTTTGGCCACTCGGGAGATGGTGTTGTTTCTGAATTTCGGAGTCACCTAGTGCAG | 8180 fluorescence intensity (a.u.)
GTATAGGGGAGAGGGTGGGCGGGTGATCACTGGGTGGGTGCGGAGTCACCTAGTGCAG | 12200 fluorescence intensity (a.u.)
CTAGAAGGTGACTTTTCCAACTCAACTCTCGTTTTTTCACCGGAGTCACCTAGTGCAG | 11500 fluorescence intensity (a.u.)
